High-throughput results deposited in PubChem BioAssay by National Center for Advancing Translational Sciences (NCATS).
A selection: hits, their analogues and other compounds. The true share with any hit is near 19%.
TDP1 cell noCPT: qHTS for Inhibitors of human tyrosyl-DNA phosphodiesterase 1 (TDP1): qHTS in cells in absence of CPT | DT40 Tdp1-/- hTDP1 cells, no CPT, ATP luminescence, 48 h | hit rate 15% among 420,000 | AID 686978, 2013 | Potency, µM (top dose mostly 46.2 µM), usual class: inhibitors; further: nearly all actives have a fitted effect of over 55% in size
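Growth of hTDP1-complemented DT40 Tdp1-knockout cells is measured by ATP luminescence after at least 48 hr compound exposure at 37 °C, with DMSO substituting for the 20 nM CPT used in the parallel screen.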
TDP1 cell CPT: DT40-hTDP1 cell growth loss with CPT | chicken DT40 Tdp1-/-;hTDP1 cells + 20 nM CPT, ATP luminescence, 48 h | hit rate 12% among 420,000 | Potency, µM (doses to about 46.2 µM), hits mostly inhibitors; further: nearly all actives have a fitted effect of over 55% in size
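Chicken DT40 Tdp1-/- cells complemented with human TDP1, 400 cells/well, exposed to compounds plus 20 nM camptothecin for at least 48 h at 37 C; viability read as ATP content by CellTiter-Glo luminescence.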
HT1080-NT tox: kills 2HG-producing HT-1080-NT fibrosarcoma cells. HT-1080-NT fibrosarcoma viability, CellTiter-Glo ATP luminescence, 48 h. Potency, µM (highest dose often 46.1 µM), actives largely listed as cytotoxic. hit rate 1.6% among 360,000. AID 686970;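 further: NT is the 2HG producing partner of a matched IDH1 knockdown line; nearly all actives have a fitted effect of over 55% in size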
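Fibrosarcoma NT cells, 750 per well in 5% FBS RPMI, were exposed to compound for 48 hours. Viability: CellTiter-Glo luminescence.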
HT1080 IDH1KD tx: kills HT-1080 cells with IDH1 knockdown; HT-1080 IDH1 knockdown viability, ATP luminescence, 48 h; Potency, µM (highest dose often 46.1 µM), usual class: cytotoxic; hit rate 2% among 360,000; AID 686971
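After a 2 h attachment period, IDH1KD HT-1080 cells took pin-transferred compound for 48 h at 37 °C; ATP-based luminescence after 10 min room-temperature reagent incubation reported viability.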
IL1B secr inh: inflammasome signaling inhibition, IL-1 beta readout. activity change, % at 57.5 µM. hit rate 4.7% among 360,000. THP-1 LPS/ATP IL-1B secretion, AlphaLISA, 16 h; stronger effect = lower value; in the data active means activity change below about -50%; inconclusive means mostly about -30% to -49%
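Secreted IL-1B measured by AlphaLISA bead assay after 16 h compound exposure of THP-1 cells; compounds (final up to 57.5 uM) added 1 h before LPS (250 ng/mL) and ATP (1.25 mM) stimulation; lower signal means less secretion.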
Numbers stand for hits; [ ] = dose if it differs, or a comment. Unless noted, the call rests on the fitted dose curve; in most records, active means well fitted curve in the direction sought with a large enough effect; inconclusive means small, poorly fitted or top-dose-only effect, or another doubt; inactive means no such curve, though single readings can be large; an effect the other way counts as inactive or inconclusive.

How did Cc1ccc(NC(=O)Cn2c(=O)oc3cc(S(=O)(=O)N4CCCC4)ccc32)cc1F do in these assays?
TDP1 cell noCPT: inactive; TDP1 cell CPT: inactive

Results for Cc1cccc(C)c1NC(=O)CNC(=O)c1cccnc1 ?
TDP1 cell noCPT: inactive; TDP1 cell CPT: inactive; HT1080-NT tox: inactive; HT1080 IDH1KD tx: inactive; IL1B secr inh: inactive

How did C/C=C\C=C/C(=O)Nc1cccc(C2=NOC3(C2)C[C@H](C(N)=O)N(C(=O)Cc2ccc([N+](=O)[O-])cc2)C3)c1 (some centres undefined) do in these assays?
TDP1 cell noCPT: inactive; TDP1 cell CPT: inactive; HT1080-NT tox: inactive; HT1080 IDH1KD tx: inactive; IL1B secr inh: inactive

What do the screens show for `CC(C)CNC(=O)C1(C)CCCN1C(=O)C(C)(C)Oc1ccc(Cl)cc1` (centres undefined)?
TDP1 cell noCPT: 16µM; TDP1 cell CPT: inconclusive; HT1080-NT tox: inactive; HT1080 IDH1KD tx: inactive; IL1B secr inh: inactive

How did CCN(CCCNC(=O)c1cc2cc3ccc(C)cc3nc2s1)c1ccccc1 do in these assays?
TDP1 cell noCPT: 25.9µM; TDP1 cell CPT: inconclusive

How did O=[N+]([O-])c1ccccc1S(=O)(=O)N1CCSCC1 do in these assays?
TDP1 cell noCPT: inactive; TDP1 cell CPT: inactive; HT1080-NT tox: inactive; HT1080 IDH1KD tx: inactive; IL1B secr inh: inactive

What do the screens show for `Cc1c(C(=O)Nc2ccc(Cl)cc2)c2ccccn2c1CCc1ccncc1`?
TDP1 cell noCPT: inconclusive; TDP1 cell CPT: inconclusive; HT1080-NT tox: inactive; HT1080 IDH1KD tx: inactive; IL1B secr inh: -59

Results for Nc1ccccc1Nc1nc2ccccc2[nH]1 ?
TDP1 cell noCPT: 26µM; TDP1 cell CPT: inconclusive; HT1080-NT tox: inactive; HT1080 IDH1KD tx: inactive; IL1B secr inh: inactive

Results for O=C(NCc1ccco1)C(c1cccnc1)N(C(=O)Cn1nnc2ccccc21)c1ccc(F)cc1 (centres undefined) ?
TDP1 cell noCPT: inactive; TDP1 cell CPT: inactive; HT1080-NT tox: inactive; HT1080 IDH1KD tx: inactive; IL1B secr inh: inactive

How did CC(=O)N1c2ccccc2C(=O)C1N1CCN(c2cccc(C)c2C)CC1 (centres undefined) do in these assays?
TDP1 cell noCPT: inactive; TDP1 cell CPT: inactive

Results for CNC(=S)N(Cc1ccc(OC)cc1)Cc1cc2ccc(C)cc2[nH]c1=O ?
TDP1 cell noCPT: inconclusive; TDP1 cell CPT: inactive; HT1080-NT tox: inactive; HT1080 IDH1KD tx: inactive; IL1B secr inh: inactive

How did CCN1C(=O)c2ccccc2Sc2ccc(NC(=O)COc3ccc(Cl)cc3)cc21 do in these assays?
TDP1 cell noCPT: 18µM; TDP1 cell CPT: 16µM

How did Cc1cccc(CCNC(=O)C2CCCN(c3ncnc4c3nc3n4CCCCC3)C2)c1 (centres undefined) do in these assays?
TDP1 cell noCPT: inconclusive; TDP1 cell CPT: inactive; HT1080-NT tox: inactive; HT1080 IDH1KD tx: inactive; IL1B secr inh: inactive

How did Fc1ccc(C2=NC(c3cccc(C(F)(F)F)c3)=Nc3ccccc3N2)cc1 do in these assays?
TDP1 cell noCPT: 18µM; TDP1 cell CPT: inconclusive

Results for O=C(CCc1nnc(-c2ccccc2)o1)NCC1CCN(C2CCCC2)CC1 ?
TDP1 cell noCPT: inactive; TDP1 cell CPT: inactive; HT1080-NT tox: inactive; HT1080 IDH1KD tx: inactive; IL1B secr inh: inactive

Results for C=Cc1ccc(Cn2nc(-c3ccccc3)ccc2=O)cc1 ?
TDP1 cell noCPT: inactive; TDP1 cell CPT: inconclusive; HT1080-NT tox: inactive; HT1080 IDH1KD tx: inactive; IL1B secr inh: inactive

Results for COC1=CC(=O)C(O)=C/C1=C\C=C\c1ccccc1 ?
TDP1 cell noCPT: 4.6µM; TDP1 cell CPT: 2.6µM

What do the screens show for `Cc1ccc(/C=N/Nc2nc3ccccc3s2)o1`?
TDP1 cell noCPT: inconclusive; TDP1 cell CPT: inconclusive; HT1080-NT tox: inactive; HT1080 IDH1KD tx: inactive; IL1B secr inh: inconclusive

What do the screens show for `O=C(Cc1ccc(Cl)cc1Cl)Nc1ccc(OC(F)F)c(Cl)c1`?
TDP1 cell noCPT: inconclusive; TDP1 cell CPT: inconclusive; HT1080-NT tox: inactive; HT1080 IDH1KD tx: inactive; IL1B secr inh: inactive
